# Test results published in the supplement of paper PMC10732440.
# ± gives the standard deviation of the averaged measurements.
# Test system: Caenorhabditis elegans N2 infected with Nematocida parisii ERTm1
# Test: progeny production relative to DMSO uninfected control; higher = more progeny despite microsporidia infection (inhibition of infection with low host toxicity)
# Details: infection time 6 days
# In short: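 Bleach-synchronised wild-type C. elegans L1 larvae (100 per well) were placed in 96-well plates with K-medium, E. coli OP50 and 15,000 N. parisii spores/μL, with compound pinned to 100 μM or 40 μM in 1% DMSO. Plates were shaken at 21°C for 6 days; worms were then Rose Bengal-stained, flatbed-scanned and counted with WorMachine, each compound and dose tested three times. Progeny production is given as a percentage of the spore-free vehicle control, averaged across replicates.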
SMILES,progeny production (40 µM),progeny production (100 µM)
O=C(c1ccccc1)N1CCN(c2ccccc2NC(=O)C(Cl)(Cl)Cl)CC1,13 ± 10%,12.7 ± 8.6%
CC(C)CCN1C(=O)C(C2=NS(=O)(=O)c3cc(NS(C)(=O)=O)ccc3N2)=C(O)[C@@H]2[C@H]3CC[C@H](C3)[C@@H]21,3.42 ± 3.9%,9.92 ± 5.3%
Cc1nc2ccc(Cl)cc2c(-c2ccccc2)c1CC(=O)O,6.84 ± 5.6%,13.8 ± 12%
CC(C)(C)c1ccc(OCCn2nc(C(=O)O)c3ccccc3c2=O)cc1,4.58 ± 1.4%,12 ± 6.5%
CNc1nc(=O)[nH]cc1F,2.97 ± 1.7%,12.9 ± 10%
Oc1ccc(NCc2ccccc2OCc2ccccc2)cc1,5.72 ± 3.1%,8.25 ± 6.3%
Cc1onc(-c2ccccc2Cl)c1C(=O)N[C@@H]1C(=O)N2[C@@H]1SC(C)(C)[C@@H]2C(=O)O,2.76 ± 1.9%,19.1 ± 12%
COc1ccc(SC(=O)N[C@H](CCC(=O)O)C(=O)O)cc1,9.06 ± 7.1%,11.3 ± 0.6%
COc1ccc(-n2cnc3cc(NCc4ccco4)ccc32)cc1,10 ± 2.1%,17.2 ± 0.88%
NS(=O)(=O)c1ccc(NC(=O)NC(c2ccccc2)c2ccccc2)cc1,6.18 ± 1.6%,16.9 ± 14%
O=C(/C=C/n1cnc(-c2cc(C(F)(F)F)cc(C(F)(F)F)c2)n1)NNc1cnccn1,7.43 ± 4%,14.1 ± 2.6%
CCOC(=O)Nc1cc(NC(C)CC(C)CN(CC)CC)c2nc(-c3ccccc3)c(-c3ccccc3)nc2n1 (configuration not stated),2.55 ± 1%,13.3 ± 9.8%
CCCCCCCCC(CP(=O)(O)C(C)N)C(=O)O (configuration not stated),7.53 ± 0.85%,18.6 ± 11%
COc1cc(C2C3=C(CC(C)(C)CC3=O)Nc3ccccc3N2C(C)=O)ccc1OCc1ccccc1 (configuration not stated),2.3 ± 0.93%,15.1 ± 15%
O=C(NC(=O)N1CCCc2ccccc21)c1ccc(Cl)cc1Cl,3.48 ± 1.1%,19.2 ± 21%
COc1ccc(NC(=O)CC2Sc3ncnn3C2=O)cc1 (configuration not stated),8.48 ± 3.4%,14.8 ± 8.1%
Nc1nc2c(ncn2COC(CO)CO)c(=O)[nH]1,7.03 ± 4.7%,10.9 ± 4.7%
CN(C(=O)C1(c2ccc(Cl)cc2)CCC1)c1ccccc1,2.68 ± 1.6%,14.9 ± 2.4%
Clc1cccc(-c2nnc(-c3ccccc3)o2)c1,1.33 ± 1.1%,4.24 ± 2.4%
CCOc1noc2cc(OCCC3CCN(c4ccc(C)nn4)CC3)ccc12,4.43 ± 1.4%,17.1 ± 11%
O=C(NC(=O)N1CCCc2ccccc21)c1cccc(Cl)c1,2.7 ± 0.83%,19.9 ± 14%

SMILES,progeny production (40 µM),progeny production (100 µM)
Cc1nc2ccc(Oc3ccccc3)cc2c2c1CCN2CCc1ccccc1,4.79 ± 0.99%,11.3 ± 9.1%
Oc1ccc2[nH]c(-c3ccccc3)nc2c1,5.32 ± 3.2%,11.5 ± 2.5%
O=C(NN1C(=O)[C@@H]2[C@@H]3C=C[C@@H]([C@H]4C[C@@H]34)[C@@H]2C1=O)c1ccc(C(F)(F)F)cc1,3.22 ± 1.3%,9.48 ± 4%
O=S(=O)(Nc1ccc(-n2cccc2)cc1)c1ccc(Cl)c(Cl)c1,6.12 ± 3.2%,35.7 ± 29%
CC(=O)N1CCN(c2ccc(OCC3COC(Cn4ccnc4)(c4ccc(Cl)cc4Cl)O3)cc2)CC1 (configuration not stated),5.16 ± 2.3%,18 ± 6.4%
Nc1nc2c(Cc3cccnc3)c[nH]c2c(=O)[nH]1,5.79 ± 0.11%,16.4 ± 9.7%
Nc1nc2c(ncn2/C=C2/CC2(CO)CO)c(=O)[nH]1,3.83 ± 2.6%,11.8 ± 3.7%
Cc1c(OCC(F)(F)F)ccnc1C[S+]([O-])c1nc2ccccc2[nH]1 (configuration not stated),6.74 ± 4.3%,11 ± 6.1%
N=C(N)c1ccc(COc2ccc(Cl)cc2)cc1,3.13 ± 0.66%,7.24 ± 6.1%
Cc1c[nH]c(=O)nc1NCc1ccccc1,7.05 ± 4.5%,8.45 ± 2.8%
O=C(Nc1cccc(C2=NCCN2)c1)c1ccc(-c2ccc(C(=O)Nc3cccc(C4=NCCN4)c3)cc2)cc1,7.71 ± 2.9%,27.6 ± 16%
Cc1ccc(C)c(OCCCCCCN2C[C@H](O)[C@@H](O)[C@H](O)[C@H]2CO)c1,3.54 ± 0.93%,14.1 ± 11%
O=C(NO)C1(CS(=O)(=O)c2ccc(Oc3ccc(Cl)cc3)cc2)CCOCC1,5.79 ± 0.11%,7.72 ± 4.5%
Fc1ccc(-c2nc(-c3c[nH]c4ccc(Br)cc34)[nH]c2-c2ccc(F)cc2)cc1,3.87 ± 1.5%,6.81 ± 2.8%
CCOc1ccc(C(=O)NCCc2ccccc2)cc1,6.06 ± 3.1%,6.07 ± 3%
CC(C)Nc1nc2cc(Cl)c(Cl)cc2n1[C@H]1O[C@@H](CO)[C@H](O)[C@@H]1O,3.85 ± 0.59%,9.08 ± 2.1%
CN(C)[C@@H]1C(=O)C(C(N)=O)=C(O)[C@@]2(O)C(=O)C3=C(O)c4c(O)c(NC(=O)CN5CCCC5)cc(F)c4C[C@H]3C[C@@H]12,4.54 ± 0.11%,6.16 ± 0.72%
FC(F)(F)Oc1ccc(Nc2ccc3cccc(Cl)c3n2)cc1,6.88 ± 1.5%,11.1 ± 7.2%
NCCCc1ccccc1C(=O)Nc1ncc([N+](=O)O)s1,3.03 ± 1.9%,25.2 ± 31%
C=C[C@]1(C)C[C@@H](OC(=O)CS[C@@H]2C[C@H]3CC[C@@H](C2)N3C)[C@]2(C)[C@H](C)CC[C@]3(CCC(=O)[C@H]32)[C@@H](C)[C@@H]1O,11.3 ± 8.7%,15.1 ± 6.1%
